Results filed as inconclusive are left out. Calls of active or inactive are those of the source. The calls were made as follows, unless noted: active = hit-call score of the fitted dose curve at least 0.9, where 1 is the maximum; inactive = score below 0.9.
Assays:
[1] = ATG_TCF_b_cat_CIS: Attagene CIS-FACTORIAL HepG2 Assay for human T-Cell-Factor with beta-catenin (TCF/b-cat) (AID 2282965); settings: HepG2 TCF/beta-catenin cis-reporter transcription, actives raise or lower the signal
How it was run: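 Endogenous TCF/LEF activity read as reporter transcript level via RT-PCR and capillary electrophoresis fluorescence in transfected HepG2, 24 h exposure; gain or loss of signal fitted against DMSO controls.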

[2] = ATG_TAL_CIS: Attagene CIS-FACTORIAL HepG2 Assay for human TAL Basal Promoter (AID 2282966); settings: HepG2 Attagene cis-factorial TAL promoter reporter; actives raise or lower the signal;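 also: background control endpoint measuring basal TAL promoter reporter mRNA not a specific factor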
How it was run: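 Fluorescence of labelled reporter cDNA fragments, resolved by capillary electrophoresis, gave the readout. Human HepG2 liver cells carried transiently transfected cis-element reporter units and were treated for 24 hours; activity was fitted bidirectionally against DMSO.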

[3] = ATG_TGFb_CIS: Attagene CIS-FACTORIAL HepG2 Assay for human Transforming Growth Factor (TGF) (AID 2282967); settings: HepG2 Attagene CIS TGFb reporter, mRNA transcription; actives raise or lower the signal
How it was run: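 Cells were dosed for 24 hours, after which total RNA was reverse-transcribed and reporter sequences amplified, labeled and sized by capillary electrophoresis. Activity was fitted in both directions against DMSO.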

[4] = ATG_VDRE_CIS: Attagene CIS-FACTORIAL HepG2 Assay for human Vitamin D Receptor Element (VDRE) (AID 2282968); settings: HepG2 VDRE cis-reporter transcription, actives raise or lower the signal
How it was run: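 Reporter mRNA induction, quantified by capillary electrophoresis of fluorescently labelled RT-PCR products, was read 24 h after dosing HepG2 cells carrying transiently transfected cis-regulated reporter units; gain or loss relative to DMSO.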

[5] = biological target: Estrogen receptor (Homo sapiens) (UniProt P03372); assay: ATG_ERa_TRANS: Attagene TRANS-FACTORIAL HepG2 Assay for human Estrogen Receptor alpha (ERa) (AID 2282970; active = hit-call score of the fitted dose curve at least 0.9, where 1 is the maximum); settings: HepG2 Attagene TRANS ERa GAL4 reporter, mRNA
How it was run: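 Human liver HepG2, transient transfection of multiple GAL4-UAS reporter units; TRANS format (exogenous NR-Gal4 chimera). 24 h dosing. Readout: reporter mRNA, RT-PCR, 6-FAM primer extension, HpaI digest, capillary electrophoresis. Positive direction vs DMSO.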

[6] = biological target: X-box-binding protein 1 (Homo sapiens) (UniProt P17861); assay: ATG_Xbp1_CIS: Attagene CIS-FACTORIAL HepG2 Assay for human X-box Binding Protein 1 (XBP1) (AID 2282972); settings: HepG2 XBP1 cis-element reporter, Attagene multiplex; actives raise or lower the signal
How it was run: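 After a 24-hour chemical exposure of HepG2 cells carrying cis-regulated reporters, reporter mRNA levels are assessed. Quantification uses RT-PCR, 6-FAM labelling and capillary electrophoresis. Gain- or loss-of-signal is fitted against DMSO.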

[7] = ATG_M_19_TRANS: Attagene TRANS-FACTORIAL HepG2 Assay for M19 Transcription Factor (Internal Marker) (AID 2282974; active = hit-call score of the fitted dose curve at least 0.9, where 1 is the maximum); settings: HepG2 Attagene TRANS-FACTORIAL M19 internal marker reporter
How it was run: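 HepG2 cells transiently transfected with multiple GAL4-UAS reporter transcription units were exposed to chemicals for 24 h. Reporter mRNA was read by RT-PCR, 6-FAM primer extension, HpaI digestion and capillary electrophoresis; gain of signal fitted relative to DMSO.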

[8] = ATG_M_06_TRANS: Attagene TRANS-FACTORIAL HepG2 Assay for M06 Transcription Factor (Internal Marker) (AID 2282983; active = hit-call score of the fitted dose curve at least 0.9, where 1 is the maximum); settings: HepG2 Attagene TRANS M06 internal marker reporter
How it was run: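 Transfect HepG2 with MRTUs → dose compounds 24 h → isolate RNA, oligo(dT) RT → PCR with reporter primers → 6-FAM primer extension → HpaI digest → CE fragment analysis. Positive direction vs DMSO.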

[9] = biological target: Nuclear receptor subfamily 4 group A member 2 (Homo sapiens) (UniProt P43354); assay: ATG_NURR1_TRANS: Attagene TRANS-FACTORIAL HepG2 Assay for human Nuclear Receptor Related Protein 1 (NURR1) (AID 2282985; active = hit-call score of the fitted dose curve at least 0.9, where 1 is the maximum); settings: HepG2 Attagene TRANS reporter, mRNA readout
How it was run: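 Transient transfection of HepG2, human liver cells, with multiple GAL4-UAS reporter transcription units. Cells dosed 24 h, RNA isolated, reverse-transcribed, PCR-amplified, FAM-labelled, HpaI-digested, sized by capillary electrophoresis. DMSO served as negative control.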

[10] = biological target: Transcriptional activator Myb (Homo sapiens) (UniProt P10242); assay: ATG_Myb_CIS: Attagene CIS-FACTORIAL HepG2 Assay for human Myeloblastosis (Myb) Proto-Oncogene Transcription Factor (AID 2282986); settings: HepG2 Attagene CIS-FACTORIAL Myb reporter transcription; actives raise or lower the signal
How it was run: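 HepG2 cells were transiently transfected with cis-regulated multiple reporter transcription units reflecting endogenous Myb activity, then exposed to compound for 24 hours. Reporter mRNA was measured by RT-PCR with capillary electrophoresis; bidirectional fitting versus DMSO baseline.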

[11] = biological target: Steroid hormone receptor ERR1 (Homo sapiens) (UniProt P11474); assay: ATG_ERRa_TRANS: Attagene TRANS-FACTORIAL HepG2 Assay for human Estrogen-Related Receptor alpha (ERRa) (AID 2282971; active = hit-call score of the fitted dose curve at least 0.9, where 1 is the maximum); settings: HepG2 Attagene TRANS reporter, ERRa transactivation
How it was run: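 Reporter transcript induction was quantified by RT-PCR and capillary electrophoresis of FAM-labelled, HpaI-cut products after 24 h treatment of HepG2 cells carrying transiently transfected GAL4-UAS reporter units and an exogenous ERRa-Gal4 fusion; activity scored as increase over DMSO.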

[12] = ATG_GAL4_TRANS: Attagene TRANS-FACTORIAL HepG2 Assay for GAL4 (Internal Marker) (AID 2282976; active = hit-call score of the fitted dose curve at least 0.9, where 1 is the maximum); settings: HepG2 Attagene TRANS GAL4 internal marker reporter
How it was run: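 First, HepG2 cells were transfected with reporter units under GAL4-UAS control. Next, they were treated with chemical for 24 h. Finally, RNA was reverse-transcribed, PCR-amplified, FAM-labelled and resolved by capillary electrophoresis, with induction scored against DMSO.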

[13] = biological target: Oxysterols receptor LXR-alpha (Homo sapiens) (UniProt Q13133); assay: ATG_LXRa_TRANS: Attagene TRANS-FACTORIAL HepG2 Assay for human Liver X Receptor alpha (LXRa) (AID 2282980; active = hit-call score of the fitted dose curve at least 0.9, where 1 is the maximum); settings: HepG2 Attagene TRANS reporter, LXRa transactivation
How it was run: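 Transfect HepG2 with GAL4-UAS multiplex reporter constructs (TRANS format, chimeric receptor-GAL4); treat 24 h; extract RNA, reverse-transcribe, PCR-amplify, FAM-label, HpaI-digest; resolve fragments by capillary electrophoresis. Upward response vs DMSO.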

[14] = ATG_M_32_TRANS: Attagene TRANS-FACTORIAL HepG2 Assay for M32 Transcription Factor (Internal Marker) (AID 2282984; active = hit-call score of the fitted dose curve at least 0.9, where 1 is the maximum;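 also: transcript level of a background control reporter unit measured by RT-PCR and capillary electrophoresis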); settings: HepG2 Attagene TRANS M32 internal marker reporter
How it was run: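 Measures reporter mRNA induction in human HepG2 liver cells after 24 h chemical treatment. Transcripts from transiently transfected GAL4-UAS reporter units are amplified, fluorescently labelled and sized by capillary electrophoresis; gain of signal relative to DMSO.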

[15] = biological target: Nuclear receptor subfamily 1 group I member 3 (Homo sapiens) (UniProt Q14994); assay: ATG_CAR_TRANS: Attagene TRANS-FACTORIAL HepG2 Assay for human Constitutive Androstane Receptor (CAR) (AID 2282969; active = hit-call score of the fitted dose curve at least 0.9, where 1 is the maximum;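 also: activators raise reporter mRNA above DMSO so AC50 marks induction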); settings: HepG2 Attagene TRANS-FACTORIAL CAR reporter
How it was run: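 Readout is reporter mRNA induction, quantified by fluorescent primer extension and capillary electrophoresis after RT-PCR. Cells were HepG2 transiently carrying chimeric NR-Gal4 constructs with GAL4-UAS reporters, treated for 24 h; activity scored upward from DMSO.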

[16] = biological target: Glucocorticoid receptor (Homo sapiens) (UniProt P04150); assay: ATG_GR_TRANS: Attagene TRANS-FACTORIAL HepG2 Assay for human Glucocorticoid Receptor (GR) (AID 2282978; active = hit-call score of the fitted dose curve at least 0.9, where 1 is the maximum;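 also: activators score as hits since higher reporter transcript over DMSO is fitted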); settings: HepG2 Attagene TRANS GR reporter, mRNA transcription
How it was run: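 HepG2 cells transiently transfected with multiplexed reporter units in which chimeric NR-GAL4 proteins drive GAL4-UAS reporters; 24 h compound exposure. Reporter mRNA measured by RT-PCR, 6-FAM labelling, HpaI digestion and capillary electrophoresis; gain-of-signal fitted versus DMSO.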

[17] = biological target: Bile acid receptor (Homo sapiens) (UniProt Q96RI1); assay: ATG_FXR_TRANS: Attagene TRANS-FACTORIAL HepG2 Assay for Farnesoid X Receptor (FXR) (AID 2282979; active = hit-call score of the fitted dose curve at least 0.9, where 1 is the maximum;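 also: hits raise reporter mRNA above DMSO so AC50 marks FXR activation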); settings: HepG2 Attagene TRANS FXR-GAL4 reporter transcription
How it was run: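 Transient transfection of HepG2 with multiplexed GAL4-UAS reporter units; exogenous FXR-GAL4 chimera. Dose 24 h → TriZol RNA → oligo(dT) RT → PCR, 6-FAM primer extension, HpaI cut → CE. Gain vs DMSO.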

[18] = biological target: Hepatocyte nuclear factor 4-alpha (Homo sapiens) (UniProt P41235); assay: ATG_HNF4a_TRANS: Attagene TRANS-FACTORIAL HepG2 Assay for human Hepatocyte Nuclear Factor 4 alpha (HNF4a) (AID 2282982; active = hit-call score of the fitted dose curve at least 0.9, where 1 is the maximum); settings: HepG2 HNF4a transactivation reporter, mRNA readout
How it was run: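 Readout is fluorescent reporter-transcript fragments resolved by capillary electrophoresis after RT-PCR from HepG2 cells dosed for 24 h. Cells carried transfected GAL4-UAS reporter constructs measuring exogenous NR-GAL4 chimera activity; DMSO served as baseline.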

Estrogen receptor (Homo sapiens), sequence (P03372 whole entry, looked up, the tested form may be a part): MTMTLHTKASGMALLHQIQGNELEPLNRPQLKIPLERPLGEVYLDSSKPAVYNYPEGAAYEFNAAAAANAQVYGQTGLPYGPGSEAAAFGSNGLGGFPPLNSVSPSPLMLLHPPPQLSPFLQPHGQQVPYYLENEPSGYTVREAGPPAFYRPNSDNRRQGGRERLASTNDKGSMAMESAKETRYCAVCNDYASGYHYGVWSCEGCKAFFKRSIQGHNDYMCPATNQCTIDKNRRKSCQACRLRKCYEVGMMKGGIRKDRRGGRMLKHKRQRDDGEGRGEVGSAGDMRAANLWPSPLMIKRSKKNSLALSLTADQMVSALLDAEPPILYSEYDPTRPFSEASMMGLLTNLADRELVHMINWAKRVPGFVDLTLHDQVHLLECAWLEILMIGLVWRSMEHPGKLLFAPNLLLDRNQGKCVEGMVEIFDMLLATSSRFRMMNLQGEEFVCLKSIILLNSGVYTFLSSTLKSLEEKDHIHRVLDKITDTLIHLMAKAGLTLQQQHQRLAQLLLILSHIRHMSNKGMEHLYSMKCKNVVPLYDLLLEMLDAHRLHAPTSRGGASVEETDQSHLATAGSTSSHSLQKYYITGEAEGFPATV
X-box-binding protein 1 (Homo sapiens), sequence (P17861 whole entry, looked up): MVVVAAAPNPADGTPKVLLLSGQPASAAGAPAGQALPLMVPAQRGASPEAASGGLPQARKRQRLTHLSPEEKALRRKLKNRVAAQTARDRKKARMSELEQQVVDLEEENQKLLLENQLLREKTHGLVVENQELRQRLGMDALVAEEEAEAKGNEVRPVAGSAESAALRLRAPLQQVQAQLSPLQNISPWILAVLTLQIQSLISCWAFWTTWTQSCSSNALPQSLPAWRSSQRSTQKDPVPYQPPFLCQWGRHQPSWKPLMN
Nuclear receptor subfamily 4 group A member 2 (Homo sapiens), sequence (P43354 whole entry, looked up, the tested form may be a part): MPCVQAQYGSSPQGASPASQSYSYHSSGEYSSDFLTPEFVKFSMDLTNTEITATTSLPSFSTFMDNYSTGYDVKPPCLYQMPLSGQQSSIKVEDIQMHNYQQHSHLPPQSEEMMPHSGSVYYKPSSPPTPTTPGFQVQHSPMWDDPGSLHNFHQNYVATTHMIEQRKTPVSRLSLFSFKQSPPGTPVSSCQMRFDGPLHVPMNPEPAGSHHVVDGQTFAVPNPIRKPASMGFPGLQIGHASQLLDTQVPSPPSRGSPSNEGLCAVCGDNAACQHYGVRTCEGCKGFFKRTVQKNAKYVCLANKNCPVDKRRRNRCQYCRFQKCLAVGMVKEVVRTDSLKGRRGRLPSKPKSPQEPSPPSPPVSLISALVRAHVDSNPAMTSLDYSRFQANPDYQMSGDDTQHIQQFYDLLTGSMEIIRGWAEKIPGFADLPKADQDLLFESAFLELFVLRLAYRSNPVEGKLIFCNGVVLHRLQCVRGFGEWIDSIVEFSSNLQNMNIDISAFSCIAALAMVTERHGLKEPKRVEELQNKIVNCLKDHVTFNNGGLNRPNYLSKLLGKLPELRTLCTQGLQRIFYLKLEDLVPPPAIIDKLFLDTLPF
Transcriptional activator Myb (Homo sapiens), sequence (P10242 whole entry, looked up): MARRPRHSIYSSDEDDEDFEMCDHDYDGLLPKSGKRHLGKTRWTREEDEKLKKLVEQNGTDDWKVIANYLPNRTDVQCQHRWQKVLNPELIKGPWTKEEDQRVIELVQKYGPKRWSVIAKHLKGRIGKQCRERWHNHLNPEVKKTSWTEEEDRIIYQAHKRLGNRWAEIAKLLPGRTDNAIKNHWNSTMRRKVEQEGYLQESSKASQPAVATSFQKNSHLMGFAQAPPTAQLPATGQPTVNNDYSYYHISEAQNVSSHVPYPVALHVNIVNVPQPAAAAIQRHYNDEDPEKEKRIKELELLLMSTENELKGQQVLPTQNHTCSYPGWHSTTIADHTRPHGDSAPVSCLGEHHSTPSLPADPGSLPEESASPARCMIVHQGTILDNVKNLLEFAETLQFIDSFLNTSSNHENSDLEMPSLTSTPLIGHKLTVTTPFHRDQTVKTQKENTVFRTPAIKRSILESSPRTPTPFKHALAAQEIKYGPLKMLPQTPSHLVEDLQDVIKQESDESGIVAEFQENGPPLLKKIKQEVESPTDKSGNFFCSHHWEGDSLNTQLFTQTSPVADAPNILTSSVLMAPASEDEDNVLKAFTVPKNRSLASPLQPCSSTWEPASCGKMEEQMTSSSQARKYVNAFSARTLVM
Steroid hormone receptor ERR1 (Homo sapiens), sequence (P11474 whole entry, looked up, the tested form may be a part): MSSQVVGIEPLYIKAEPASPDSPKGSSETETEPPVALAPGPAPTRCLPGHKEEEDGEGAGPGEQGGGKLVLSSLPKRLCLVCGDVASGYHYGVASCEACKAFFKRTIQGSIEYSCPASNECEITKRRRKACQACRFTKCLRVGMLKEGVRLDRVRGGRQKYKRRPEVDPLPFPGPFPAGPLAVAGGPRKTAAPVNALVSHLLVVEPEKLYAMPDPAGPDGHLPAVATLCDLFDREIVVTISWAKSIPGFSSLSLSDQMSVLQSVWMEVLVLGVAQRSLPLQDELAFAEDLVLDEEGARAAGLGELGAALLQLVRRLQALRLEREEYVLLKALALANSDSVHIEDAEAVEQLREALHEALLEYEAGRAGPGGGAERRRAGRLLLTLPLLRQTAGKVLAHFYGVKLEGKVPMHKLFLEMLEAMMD
Oxysterols receptor LXR-alpha (Homo sapiens), sequence (Q13133 whole entry, looked up, the tested form may be a part): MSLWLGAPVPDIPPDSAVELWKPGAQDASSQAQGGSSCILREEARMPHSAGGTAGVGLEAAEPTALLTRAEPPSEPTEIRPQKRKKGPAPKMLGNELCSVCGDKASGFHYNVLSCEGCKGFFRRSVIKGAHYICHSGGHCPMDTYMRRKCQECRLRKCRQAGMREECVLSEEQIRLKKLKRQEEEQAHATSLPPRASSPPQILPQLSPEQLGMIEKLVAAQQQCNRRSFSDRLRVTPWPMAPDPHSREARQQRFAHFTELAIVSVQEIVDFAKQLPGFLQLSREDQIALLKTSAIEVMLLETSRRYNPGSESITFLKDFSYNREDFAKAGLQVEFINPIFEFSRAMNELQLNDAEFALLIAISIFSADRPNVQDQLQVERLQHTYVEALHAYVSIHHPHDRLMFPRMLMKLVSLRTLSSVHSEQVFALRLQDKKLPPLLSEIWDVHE
Hepatocyte nuclear factor 4-alpha (Homo sapiens), sequence (P41235 whole entry, looked up, the tested form may be a part): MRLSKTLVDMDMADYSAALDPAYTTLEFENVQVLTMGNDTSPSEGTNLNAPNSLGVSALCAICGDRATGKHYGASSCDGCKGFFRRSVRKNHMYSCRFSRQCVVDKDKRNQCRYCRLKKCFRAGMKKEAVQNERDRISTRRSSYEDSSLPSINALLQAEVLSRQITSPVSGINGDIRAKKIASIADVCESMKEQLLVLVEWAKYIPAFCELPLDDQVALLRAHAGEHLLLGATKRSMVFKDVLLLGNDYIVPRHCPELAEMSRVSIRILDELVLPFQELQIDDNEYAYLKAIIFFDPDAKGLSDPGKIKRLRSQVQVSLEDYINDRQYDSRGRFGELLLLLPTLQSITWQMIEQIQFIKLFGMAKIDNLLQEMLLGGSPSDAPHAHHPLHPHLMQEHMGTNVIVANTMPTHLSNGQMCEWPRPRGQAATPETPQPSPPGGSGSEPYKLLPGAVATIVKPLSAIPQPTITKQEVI
Bile acid receptor (Homo sapiens), sequence (Q96RI1 whole entry, looked up, the tested form may be a part): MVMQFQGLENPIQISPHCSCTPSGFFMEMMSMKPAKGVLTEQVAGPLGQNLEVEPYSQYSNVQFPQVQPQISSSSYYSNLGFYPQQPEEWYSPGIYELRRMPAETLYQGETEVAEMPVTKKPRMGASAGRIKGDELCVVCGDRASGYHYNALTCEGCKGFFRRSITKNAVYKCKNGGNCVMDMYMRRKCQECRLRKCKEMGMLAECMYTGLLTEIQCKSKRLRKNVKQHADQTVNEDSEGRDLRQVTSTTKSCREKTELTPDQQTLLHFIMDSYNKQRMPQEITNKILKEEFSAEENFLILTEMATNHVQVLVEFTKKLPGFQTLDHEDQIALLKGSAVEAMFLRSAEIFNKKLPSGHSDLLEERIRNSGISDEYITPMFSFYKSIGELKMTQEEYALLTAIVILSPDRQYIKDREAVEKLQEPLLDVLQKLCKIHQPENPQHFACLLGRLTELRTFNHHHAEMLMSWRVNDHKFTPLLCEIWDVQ
Glucocorticoid receptor (Homo sapiens), sequence (P04150 whole entry, looked up, the tested form may be a part): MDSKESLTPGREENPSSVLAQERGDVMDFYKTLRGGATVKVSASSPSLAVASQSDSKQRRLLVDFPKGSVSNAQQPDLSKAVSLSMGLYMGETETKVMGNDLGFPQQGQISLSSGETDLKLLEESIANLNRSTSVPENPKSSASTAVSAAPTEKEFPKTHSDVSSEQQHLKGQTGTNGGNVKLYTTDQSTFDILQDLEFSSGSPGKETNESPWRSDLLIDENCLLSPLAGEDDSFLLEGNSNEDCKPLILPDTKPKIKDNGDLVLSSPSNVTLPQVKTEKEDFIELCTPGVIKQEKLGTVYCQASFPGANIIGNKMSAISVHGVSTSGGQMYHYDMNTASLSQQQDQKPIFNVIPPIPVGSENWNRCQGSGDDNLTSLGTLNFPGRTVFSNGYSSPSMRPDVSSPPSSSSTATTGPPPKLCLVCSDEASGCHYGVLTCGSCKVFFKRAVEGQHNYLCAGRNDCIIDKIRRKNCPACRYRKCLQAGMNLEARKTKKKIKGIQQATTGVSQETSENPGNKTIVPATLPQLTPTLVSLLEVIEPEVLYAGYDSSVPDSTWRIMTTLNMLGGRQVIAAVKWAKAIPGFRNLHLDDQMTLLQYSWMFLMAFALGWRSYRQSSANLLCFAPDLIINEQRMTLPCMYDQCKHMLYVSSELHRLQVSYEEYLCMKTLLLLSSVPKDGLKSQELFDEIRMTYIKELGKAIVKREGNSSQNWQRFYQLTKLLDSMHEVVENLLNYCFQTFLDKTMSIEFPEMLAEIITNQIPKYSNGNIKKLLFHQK

SMILES | outcome [1] | outcome [2] | outcome [3] | outcome [4] | AC50 [5] | outcome [6] | outcome [7] | outcome [8] | outcome [9] | outcome [10] | outcome [5] | outcome [11] | outcome [12] | outcome [13] | outcome [14] | outcome [15] | outcome [16] | outcome [17] | outcome [18]
c1ccc(Sc2ccccc2)cc1 | inactive | inactive | inactive | inactive | 38.3 µM (active) | inactive | inactive | inactive | inactive | inactive |  |  |  |  |  |  |  |  | 
CCC(C)C1CCCCC1=O (stereo not drawn) | inactive | inactive | inactive | inactive |  | inactive | inactive | inactive | inactive | inactive | inactive | inactive | inactive | inactive | inactive |  |  |  | 
O=C1OCc2ccccc21 | inactive | inactive | inactive | inactive |  | inactive |  |  |  | inactive |  |  |  |  | inactive | inactive | inactive | inactive | inactive
OC[C@@H](O)[C@H](O)[C@@H](O)[C@@H](O)CO | inactive | inactive | inactive | inactive | 13.8 µM (active) | inactive | inactive |  |  | inactive |  | inactive |  | inactive | inactive |  |  |  | inactive
CCCC1CCC(=O)CC1 | inactive | inactive | inactive | inactive |  | inactive | inactive | inactive | inactive | inactive | inactive |  |  |  | inactive |  |  |  | 

From PubChem BioAssay (EPA / NIEHS)
